# About 79,000 compounds went through this panel and 15% of them were active in at least one assay; those are over-represented in the sample as a whole. Values without a mark were called inactive. Calls of active or inactive are those of the source. Cut-off read from the data, not from the text of the source: active = growth inhibition above about 70%; inactive = the rest.
# Experiments:
# [1] = NCI Yeast Anticancer Drug Screen. Data for the wt1 strain (AID 149);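 note: 0% = growth of vehicle-treated wt1 cultures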; conditions: S. cerevisiae wt1 strain (SPY 50644) growth inhibition, active compounds read high
# How it was run: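 Yeast wt1 strain exposed to compounds; growth inhibition measured relative to vehicle-treated controls.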
# [2] = NCI Yeast Anticancer Drug Screen. Data for the rad50EPP+ strain (AID 151);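 note: 0% = growth of vehicle-treated control cultures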; conditions: S. cerevisiae rad50 mutant strain, active compounds read high
# How it was run: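 Compounds were applied to the rad50EPP+ yeast strain, which bears a defined DNA repair alteration, and growth inhibition was determined relative to vehicle-treated cultures.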
# [3] = NCI Yeast Anticancer Drug Screen. Data for the mgt1 strain (AID 153); conditions: S. cerevisiae mgt1 mutant growth inhibition, active compounds read high
# How it was run: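 Strain: mgt1 yeast, one of a set carrying defined DNA damage repair or cell cycle control alterations. Compound-treated growth compared with vehicle.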
# [4] = NCI Yeast Anticancer Drug Screen. Data for the rad50 strain (AID 155);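 note: 0% = growth of vehicle-only cultures of the same strain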; conditions: S. cerevisiae rad50 strain growth inhibition, active compounds read high
# How it was run: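 Yeast carrying a defined DNA repair defect were exposed to test compounds, and growth was compared with vehicle-treated controls to give percent inhibition.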
# [5] = NCI Yeast Anticancer Drug Screen. Data for the mec2-1 strain (AID 157); conditions: S. cerevisiae mec2-1 strain, active compounds read high
# How it was run: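 Strain: mec2-1 (DNA repair/cell cycle alteration). Compound exposure, then growth measured; inhibition expressed relative to vehicle.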
# [6] = NCI Yeast Anticancer Drug Screen. Data for the rad14 strain (AID 159);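 note: 0% = growth of vehicle-treated control cultures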; conditions: S. cerevisiae rad14 strain growth inhibition, active compounds read high
# How it was run: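 Yeast cells carrying a defined DNA-repair defect were exposed to compounds, and growth inhibition was calculated relative to vehicle-treated control cultures.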
# [7] = NCI Yeast Anticancer Drug Screen. Data for the sgs1 mgt1 strain (AID 161);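 note: 0% = growth of cultures given vehicle only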; conditions: S. cerevisiae sgs1 mgt1 strain, active compounds read high
# How it was run: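 Genetically altered yeast, compound exposure, growth inhibition relative to vehicle.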
# [8] = NCI Yeast Anticancer Drug Screen. Data for the CLN2oe strain (AID 163);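 note: 0% = growth of vehicle-only control cultures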; conditions: S. cerevisiae CLN2oe strain, active compounds read high
# How it was run: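 Growth of a genetically modified yeast strain is measured after compound exposure and compared with cultures given vehicle alone.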
# [9] = NCI Yeast Anticancer Drug Screen. Data for the cln2 rad14 strain (AID 165);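 note: 0% = growth equal to vehicle treated cultures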; conditions: S. cerevisiae cln2 rad14 strain, active compounds read high
# How it was run: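 Compounds are applied to the cln2 rad14 yeast strain, and growth is then compared with that of vehicle-treated cultures to give inhibition.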
# [10] = NCI Yeast Anticancer Drug Screen. Data for the bub3 strain (AID 167); conditions: S. cerevisiae bub3 mutant strain, active compounds read high
# How it was run: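 Compounds were applied to a genetically altered yeast strain carrying a cell-cycle control defect. Growth inhibition was scored against vehicle-treated controls.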
# [11] = NCI Yeast Anticancer Drug Screen. Data for the wt2 strain (AID 169);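 note: 0% = growth of vehicle-treated yeast cultures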; conditions: S. cerevisiae wt2 strain growth inhibition, active compounds read high
# How it was run: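 This strain belongs to a panel of yeast strains with defined genetic alterations in DNA damage repair or cell cycle control. Compounds are applied, and growth inhibition is measured against vehicle-treated cultures.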
# [12] = NCI Yeast Anticancer Drug Screen. Data for the sgs1 strain (AID 173);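 note: 0% = growth of vehicle-only control cultures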; conditions: S. cerevisiae sgs1 mutant, active compounds read high
# How it was run: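 Growth of a yeast strain bearing a defined genetic alteration is measured after compound treatment. Inhibition is expressed relative to vehicle-only controls.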
# [13] = NCI Yeast Anticancer Drug Screen. Data for the mlh1 rad18 strain (AID 175); conditions: S. cerevisiae mlh1 rad18 strain growth inhibition, active compounds read high
# How it was run: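 Read-out is yeast growth inhibition, calculated against vehicle-only controls. The compound was applied to a strain engineered with DNA damage repair alterations.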
# [14] = NCI Yeast Anticancer Drug Screen. Data for the rad52 strain (AID 147);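 note: 0% = growth of vehicle-treated control cultures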; conditions: S. cerevisiae rad52 mutant growth inhibition, active compounds read high
# How it was run: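 Compounds are applied to a genetically defined yeast strain lacking normal DNA damage repair, and inhibition of growth is expressed relative to cultures given vehicle only.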
# [15] = NCI Yeast Anticancer Drug Screen. Data for the mlh1 strain (AID 171);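 note: 0% = growth of vehicle-treated control cultures of the same strain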; conditions: S. cerevisiae mlh1 strain growth inhibition, active compounds read high
# How it was run: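 Growth of the mutant yeast strain after compound exposure, expressed as inhibition relative to vehicle-only controls.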
# [16] = NCI Yeast Anticancer Drug Screen. Data for the rad18 strain (AID 177); conditions: S. cerevisiae rad18 mutant growth inhibition, active compounds read high
# How it was run: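 Growth of the mutant yeast strain after compound exposure, normalised to vehicle-only cultures.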
# [17] = at 5.0 µM (retest, dose inferred, filed as 0.5)
# [18] = at 50.0 µM (retest, dose inferred, filed as 5.0)
structure (smiles),measurement,setting,value
CCCCCCCCCCCCCCCCCCNC(=S)/N=C/c1c(O)c2ccccc2[nH]c1=O,growth inhibition,[1]; at 1.2 µM,-32%
same,growth inhibition,[1]; at 3.7 µM,-6%
same,growth inhibition,[1]; at 11.0 µM,-3%
same,growth inhibition,[1]; at 33.0 µM,-3%
same,growth inhibition,[1]; at 100.0 µM,-3%
same,growth inhibition,[2]; at 1.2 µM,1%
same,growth inhibition,[2]; at 3.7 µM,3%
same,growth inhibition,[2]; at 11.0 µM,12%
same,growth inhibition,[2]; at 33.0 µM,29%
same,growth inhibition,[2]; at 100.0 µM,40%
same,growth inhibition,[3]; at 1.2 µM,1%
same,growth inhibition,[3]; at 3.7 µM,4%
same,growth inhibition,[3]; at 11.0 µM,2%
same,growth inhibition,[3]; at 33.0 µM,1%
same,growth inhibition,[3]; at 100.0 µM,0%
same,growth inhibition,[4]; at 1.2 µM,-1%
same,growth inhibition,[4]; at 3.7 µM,0%
same,growth inhibition,[4]; [17],-12%
same,growth inhibition,[4]; at 11.0 µM,1%
same,growth inhibition,[4]; at 33.0 µM,1%
same,growth inhibition,[4]; [18],61%
same,growth inhibition,[4]; at 50.0 µM,63%
same,growth inhibition,[4]; at 100.0 µM,-1%
same,growth inhibition,[5]; at 1.2 µM,0%
same,growth inhibition,[5]; at 3.7 µM,2%
same,growth inhibition,[5]; [17],-5%
same,growth inhibition,[5]; at 11.0 µM,-3%
same,growth inhibition,[5]; at 33.0 µM,2%
same,growth inhibition,[5]; [18],27%
same,growth inhibition,[5]; at 50.0 µM,6.6%
same,growth inhibition,[5]; at 100.0 µM,-1%
same,growth inhibition,[6]; at 1.2 µM,1%
same,growth inhibition,[6]; at 3.7 µM,1%
same,growth inhibition,[6]; at 11.0 µM,0%
same,growth inhibition,[6]; at 33.0 µM,4%
same,growth inhibition,[6]; at 100.0 µM,4%
same,growth inhibition,[7]; [17],4%
same,growth inhibition,[7]; [18],26%
same,growth inhibition,[7]; at 50.0 µM,86.5% (active)
same,growth inhibition,[8]; at 1.2 µM,-4%
same,growth inhibition,[8]; at 3.7 µM,-3%
same,growth inhibition,[8]; at 11.0 µM,2%
same,growth inhibition,[8]; at 33.0 µM,-7%
same,growth inhibition,[8]; at 100.0 µM,3%
same,growth inhibition,[9]; [17],-7%
same,growth inhibition,[9]; [18],16%
same,growth inhibition,[9]; at 50.0 µM,-24%
same,growth inhibition,[10]; at 1.2 µM,-4%
same,growth inhibition,[10]; at 3.7 µM,-4%
same,growth inhibition,[10]; [17],-25%
same,growth inhibition,[10]; at 11.0 µM,-2%
same,growth inhibition,[10]; at 33.0 µM,-5%
same,growth inhibition,[10]; [18],69%
same,growth inhibition,[10]; at 50.0 µM,72.3% (active)
same,growth inhibition,[10]; at 100.0 µM,26%
same,growth inhibition,[11]; at 1.2 µM,-3%
same,growth inhibition,[11]; at 3.7 µM,-1%
same,growth inhibition,[11]; at 11.0 µM,-2%
same,growth inhibition,[11]; at 33.0 µM,4%
same,growth inhibition,[11]; at 100.0 µM,20%
same,growth inhibition,[12]; at 1.2 µM,0%
same,growth inhibition,[12]; at 3.7 µM,3%
same,growth inhibition,[12]; at 11.0 µM,6%
same,growth inhibition,[12]; at 33.0 µM,11%
same,growth inhibition,[12]; at 100.0 µM,23%
same,growth inhibition,[13]; [17],9%
same,growth inhibition,[13]; [18],28%
same,growth inhibition,[13]; at 50.0 µM,58.4%
CC(C)(CN1CCCCC1)C(=O)/C=C/c1c(Cl)cccc1Cl,growth inhibition,[14]; at 1.2 µM,12%
same,growth inhibition,[14]; at 3.7 µM,35%
same,growth inhibition,[14]; at 11.0 µM,68%
same,growth inhibition,[14]; at 33.0 µM,98% (active)
same,growth inhibition,[14]; at 100.0 µM,98% (active)
same,growth inhibition,[2]; at 1.2 µM,-2%
same,growth inhibition,[2]; at 3.7 µM,0%
same,growth inhibition,[2]; at 11.0 µM,22%
same,growth inhibition,[2]; at 33.0 µM,50%
same,growth inhibition,[2]; at 100.0 µM,47%
same,growth inhibition,[3]; at 1.2 µM,10%
same,growth inhibition,[3]; at 3.7 µM,37%
same,growth inhibition,[3]; at 11.0 µM,81% (active)
same,growth inhibition,[3]; at 33.0 µM,98% (active)
same,growth inhibition,[3]; at 100.0 µM,99% (active)
same,growth inhibition,[4]; at 1.2 µM,11%
same,growth inhibition,[4]; at 3.7 µM,29%
same,growth inhibition,[4]; [17],2%
same,growth inhibition,[4]; at 11.0 µM,67%
same,growth inhibition,[4]; at 33.0 µM,97% (active)
same,growth inhibition,[4]; [18],99% (active)
same,growth inhibition,[4]; at 50.0 µM,75.8% (active)
same,growth inhibition,[4]; at 100.0 µM,97% (active)
same,growth inhibition,[5]; at 1.2 µM,16%
same,growth inhibition,[5]; at 3.7 µM,20%
same,growth inhibition,[5]; [17],14%
same,growth inhibition,[5]; at 11.0 µM,51%
same,growth inhibition,[5]; at 33.0 µM,94% (active)
same,growth inhibition,[5]; [18],97% (active)
same,growth inhibition,[5]; at 50.0 µM,83.9% (active)
same,growth inhibition,[5]; at 100.0 µM,97% (active)
same,growth inhibition,[6]; at 1.2 µM,44%
same,growth inhibition,[6]; at 3.7 µM,54%
same,growth inhibition,[6]; at 11.0 µM,92% (active)
same,growth inhibition,[6]; at 33.0 µM,99% (active)
same,growth inhibition,[6]; at 100.0 µM,99% (active)
same,growth inhibition,[8]; at 1.2 µM,30%
same,growth inhibition,[8]; at 3.7 µM,54%
same,growth inhibition,[8]; at 11.0 µM,79% (active)
same,growth inhibition,[8]; at 33.0 µM,93% (active)
same,growth inhibition,[8]; at 100.0 µM,98% (active)
same,growth inhibition,[9]; [17],55%
same,growth inhibition,[9]; [18],99% (active)
same,growth inhibition,[9]; at 50.0 µM,86.4% (active)
same,growth inhibition,[10]; at 1.2 µM,27%
same,growth inhibition,[10]; at 3.7 µM,49%
same,growth inhibition,[10]; [17],9%
same,growth inhibition,[10]; at 11.0 µM,91% (active)
same,growth inhibition,[10]; at 33.0 µM,98% (active)
same,growth inhibition,[10]; [18],99% (active)
same,growth inhibition,[10]; at 50.0 µM,88.8% (active)
same,growth inhibition,[10]; at 100.0 µM,98% (active)
same,growth inhibition,[11]; at 1.2 µM,19%
same,growth inhibition,[11]; at 3.7 µM,28%
same,growth inhibition,[11]; at 11.0 µM,71% (active)
same,growth inhibition,[11]; at 33.0 µM,98% (active)
same,growth inhibition,[11]; at 100.0 µM,98% (active)
same,growth inhibition,[15]; at 1.2 µM,1%
same,growth inhibition,[15]; at 3.7 µM,14%
same,growth inhibition,[15]; at 11.0 µM,38%
same,growth inhibition,[15]; at 33.0 µM,90% (active)
same,growth inhibition,[15]; at 100.0 µM,97% (active)
same,growth inhibition,[12]; at 1.2 µM,0%
same,growth inhibition,[12]; at 3.7 µM,38%
same,growth inhibition,[12]; at 11.0 µM,73% (active)
same,growth inhibition,[12]; at 33.0 µM,98% (active)
same,growth inhibition,[12]; at 100.0 µM,98% (active)
same,growth inhibition,[13]; [17],30%
same,growth inhibition,[13]; [18],98% (active)
same,growth inhibition,[13]; at 50.0 µM,87.7% (active)
same,growth inhibition,[16]; at 1.2 µM,31%
same,growth inhibition,[16]; at 3.7 µM,57%
same,growth inhibition,[16]; at 11.0 µM,89% (active)
same,growth inhibition,[16]; at 33.0 µM,98% (active)
same,growth inhibition,[16]; at 100.0 µM,98% (active)

# Reference: PubChem BioAssay (NCI)
